TDP1 cell noCPT: qHTS for Inhibitors of human tyrosyl-DNA phosphodiesterase 1 (TDP1): qHTS in cells in absence of CPT | DT40 Tdp1-/- hTDP1 cells, no CPT, ATP luminescence, 48 h | Potency, µM (series often up to 46.2 µM), most hits filed as inhibitors | hit rate 15% among 420,000 | AID 686978, 2013; further: nearly all actives have a fitted effect of over 55% in size
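Luminescent ATP content (CellTiter-Glo) served as the growth readout. Knockout chicken DT40 cells expressing human TDP1 were exposed to compounds without camptothecin for a minimum 48 hr at 37 °C.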
DT40 TDP1 CPT: qHTS for Inhibitors of human tyrosyl-DNA phosphodiesterase 1 (TDP1): qHTS in cells in presence of CPT | chicken DT40 Tdp1-/-;hTDP1 cells + 20 nM CPT, ATP luminescence, 48 h | Potency, µM (doses to about 46.2 µM), most hits filed as inhibitors | hit rate 12% among 420,000; further: nearly all actives have a fitted effect of over 55% in size
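Chicken DT40 Tdp1-/- cells complemented with human TDP1, 400 cells/well, exposed to compounds plus 20 nM camptothecin for at least 48 h at 37 C; viability read as ATP content by CellTiter-Glo luminescence.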
ALOX12 inh: Primary qHTS assay for inhibitors of human arachidonate 12S-lipoxygenase (ALOX12): Round 2 | Polyunsaturated fatty acid lipoxygenase ALOX12 (Homo sapiens), P18054 | purified 12hLO, xylenol orange hydroperoxide absorbance | Potency, µM (doses to about 108 µM), most hits filed as inhibitors | hit rate 1.1% among 580,000
Target sequence (P18054 whole entry, looked up): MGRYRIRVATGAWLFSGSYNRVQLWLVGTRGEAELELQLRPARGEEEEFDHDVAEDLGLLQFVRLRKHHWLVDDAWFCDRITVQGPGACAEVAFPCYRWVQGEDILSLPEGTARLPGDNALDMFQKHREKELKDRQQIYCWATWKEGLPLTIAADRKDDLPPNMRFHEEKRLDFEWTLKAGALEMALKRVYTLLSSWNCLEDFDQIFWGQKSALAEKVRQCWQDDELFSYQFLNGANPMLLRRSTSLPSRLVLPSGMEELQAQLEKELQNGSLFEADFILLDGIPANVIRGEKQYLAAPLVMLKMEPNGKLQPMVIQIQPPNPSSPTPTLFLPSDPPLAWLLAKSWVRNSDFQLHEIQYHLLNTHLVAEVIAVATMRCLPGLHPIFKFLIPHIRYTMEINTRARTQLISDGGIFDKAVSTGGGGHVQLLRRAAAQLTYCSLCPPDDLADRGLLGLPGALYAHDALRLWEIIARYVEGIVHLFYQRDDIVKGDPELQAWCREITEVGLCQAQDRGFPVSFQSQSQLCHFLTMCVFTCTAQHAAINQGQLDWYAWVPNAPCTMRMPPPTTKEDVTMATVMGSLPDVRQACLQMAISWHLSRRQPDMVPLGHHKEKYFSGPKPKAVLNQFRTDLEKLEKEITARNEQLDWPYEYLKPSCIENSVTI
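Purified human 12hLO (150 nM final) in 25 mM Hepes, 0.01% Triton X-100, pH 7.0 was preincubated 15 min at room temperature with compound. Then 40 uM arachidonic acid was added, 30 min. Hydroperoxide was read by Fe-XO absorbance ratio 573/405 nm.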
HT1080NT lethal: qHTS for induction of synthetic lethality in tumor cells producing 2HG: qHTS for the HT-1080-NT fibrosarcoma cell line. HT-1080-NT fibrosarcoma viability, CellTiter-Glo ATP luminescence, 48 h. Potency, µM (top dose mostly 46.1 µM), usual class: cytotoxic. hit rate 1.6% among 360,000. AID 686970, 2013;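 further: NT is the 2HG producing partner of a matched IDH1 knockdown line; nearly all actives have a fitted effect of over 55% in size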
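Compounds were tested in concentration-response format on HT-1080-NT cells for 48 hours at 37 degrees C. Cell viability came from CellTiter-Glo luminescence; curves were classified by r2, response magnitude and activity.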
IL1B secr inh: qHTS for Inhibitors of Inflammasome Signaling: IL-1-beta AlphaLISA Primary Screen | THP-1 LPS/ATP IL-1B secretion, AlphaLISA, 16 h; active compounds read low | activity change, % at 57.5 µM | hit rate 4.7% among 360,000; in the data active means activity change below about -50%; inconclusive means mostly about -30% to -49%
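Secreted IL-1B measured by AlphaLISA bead assay after 16 h compound exposure of THP-1 cells; compounds (final up to 57.5 uM) added 1 h before LPS (250 ng/mL) and ATP (1.25 mM) stimulation; lower signal means less secretion.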
HT1080 IDH1KD tx: qHTS for induction of synthetic lethality in tumor cells producing 2HG: qHTS for the HT-1080-IDH1KD cell line; hit rate 2% among 360,000; AID 686971, 2013; Potency, µM (highest dose often 46.1 µM), hits mostly cytotoxic; HT-1080 IDH1 knockdown viability, ATP luminescence, 48 h
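Using the IDH1-knockdown HT-1080 line run in the same batch and compound series as the NT line, viability after 48 h at 37 °C was determined by CellTiter-Glo luminescence and expressed as % activity.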
Large screens that a line does not name were inactive; ! = not active in a repeat. This is one part of a sample in which hits are shown more often than they occur. Unless noted, the call rests on the fitted dose curve; in most records, active means well fitted curve in the direction sought with a large enough effect; inconclusive means small, poorly fitted or top-dose-only effect, or another doubt; inactive means no such curve, though single readings can be large; an effect the other way counts as inactive or inconclusive.

C1=C(CCNc2ncnc3c2[nH]c2ccccc23)CCCC1	TDP1 cell noCPT 0.41µM, DT40 TDP1 CPT 0.73µM, ALOX12 inh inconclusive, HT1080NT lethal 26µM, IL1B secr inh -84, HT1080 IDH1KD tx 26µM
COc1ccc(N2CCN(C(=O)c3ccc4c(=O)n5c(nc4c3)CCCCC5)CC2)cc1	TDP1 cell noCPT inconclusive
O=C(NCCN1C(=O)S/C(=C\c2ccc(Cl)c([N+](=O)[O-])c2)C1=O)C1=COCCO1	TDP1 cell noCPT 8.2µM, DT40 TDP1 CPT 21µM, ALOX12 inh inconclusive, HT1080NT lethal 15µM, IL1B secr inh -103, HT1080 IDH1KD tx inconclusive
COc1ccc(CNC(=O)Cn2cnc3c(NCc4ccccc4)ncnc32)cc1	TDP1 cell noCPT 5.8µM, DT40 TDP1 CPT 10µM, ALOX12 inh inconclusive, HT1080NT lethal 15µM, HT1080 IDH1KD tx 16µM
CCn1cc(S(=O)(=O)CC(=O)Nc2cccc(C)c2)c2ccccc21	none
CC(C)c1ccc(/C=c2\sc3n(c2=O)C(N)=C(C#N)C(c2ccc(C(C)C)cc2)C=3C(N)=O)cc1 (centres undefined)	TDP1 cell noCPT 7.31µM, DT40 TDP1 CPT 5.8µM
COc1ccc2c(c1OC)C(=O)OC2CC(=O)c1ccccc1 (centres undefined)	none (no result: TDP1 cell noCPT, DT40 TDP1 CPT, HT1080NT lethal, IL1B secr inh, HT1080 IDH1KD tx)
COc1cc(C)cc2oc(=O)c(CC(=O)NCc3ccco3)c(C)c12	none (no result: TDP1 cell noCPT, DT40 TDP1 CPT, HT1080NT lethal, IL1B secr inh, HT1080 IDH1KD tx)
Cc1ccc(-c2noc(CSc3nnnn3C3CCCCC3)n2)cc1	TDP1 cell noCPT inconclusive, DT40 TDP1 CPT 20.6µM
O=C(c1ccc2[nH]ccc2c1)N1CCCN(c2cc(-c3ccc(F)cc3)[nH]n2)CC1	none (no result: TDP1 cell noCPT, DT40 TDP1 CPT, HT1080NT lethal, IL1B secr inh, HT1080 IDH1KD tx)
COC(=O)c1sccc1S(=O)(=O)Nc1ccc(OC(F)F)cc1	none (no result: TDP1 cell noCPT, DT40 TDP1 CPT, HT1080NT lethal, IL1B secr inh, HT1080 IDH1KD tx)
O=C(c1cccc(OC(F)(F)F)c1)N1CCCC1c1nncn1Cc1ccncc1 (centres undefined)	none (no result: TDP1 cell noCPT, DT40 TDP1 CPT, HT1080NT lethal, IL1B secr inh, HT1080 IDH1KD tx)
CC(C(=O)Nc1ccc(OC(F)(F)F)cc1)N1CCN(c2ccc([N+](=O)[O-])c3cnccc23)CC1 (centres undefined)	none (no result: TDP1 cell noCPT, DT40 TDP1 CPT, HT1080NT lethal, IL1B secr inh, HT1080 IDH1KD tx)
CCOC(=O)CNC(=O)CNC(=O)c1ccc(OC(C)C)cc1	none
COc1ccc(C)cc1Nc1nc(N)c(C(=O)c2cc(C)ccc2C)s1	none (no result: TDP1 cell noCPT, DT40 TDP1 CPT, HT1080NT lethal, IL1B secr inh, HT1080 IDH1KD tx)
Cc1cc(C(=O)OCC(=O)N2CCN(C(=O)c3ccco3)CC2)c(C)n1-c1ccc(F)cc1	TDP1 cell noCPT inconclusive
O=C(Nc1ccc(Cl)cc1)N[C@H]1CC[C@H](CCn2cc(-c3ccccc3F)nn2)O[C@@H]1CO	TDP1 cell noCPT 9.2µM, DT40 TDP1 CPT 8.2µM, ALOX12 inh inconclusive
COc1ccc(-c2csc(NC(=O)CSCC(=O)Nc3cc(C)on3)n2)c(OC)c1	TDP1 cell noCPT inconclusive, DT40 TDP1 CPT 29.1µM
CCN1/C(=C\C(=S)Nc2ccccc2)Sc2ccccc21	TDP1 cell noCPT 3.3µM, DT40 TDP1 CPT 3.7µM, ALOX12 inh 32µM, HT1080NT lethal 15µM, IL1B secr inh -97, HT1080 IDH1KD tx 9.2µM
COc1ccccc1N1CCN(/N=C/c2ccc(O)c(O)c2)CC1	TDP1 cell noCPT 9.2µM, DT40 TDP1 CPT 18.4µM, ALOX12 inh inconclusive, HT1080 IDH1KD tx inconclusive
Oc1ccc(/C=N/Nc2ccnc3cc(Cl)ccc23)c(O)c1O	TDP1 cell noCPT inconclusive, DT40 TDP1 CPT inconclusive, ALOX12 inh inconclusive
O=C(Nc1ccc(F)cc1)c1ccc(CN2CC(=O)N3CCCCC3C2=O)cc1 (centres undefined)	none (no result: HT1080NT lethal, IL1B secr inh, HT1080 IDH1KD tx)
COc1ccc(OC)c(-c2csc(NC(=O)CSCC(=O)Nc3cc(C)on3)n2)c1	none
Clc1ccc(C(Cn2ccnc2)OCc2c(Cl)cccc2Cl)c(Cl)c1 (centres undefined)	TDP1 cell noCPT inconclusive, DT40 TDP1 CPT inconclusive, HT1080NT lethal 16.4µM, HT1080 IDH1KD tx inconclusive
O=C(Nc1ccc(Br)cc1Br)C1CC(=O)N(Cc2ccccc2)C1 (centres undefined)	IL1B secr inh -56.1
CC(=O)N1CCCc2cc(S(=O)(=O)N(C)CC(=O)Nc3ccc(Cl)cc3C)ccc21	TDP1 cell noCPT 23µM, DT40 TDP1 CPT 23µM, ALOX12 inh inconclusive (no result: HT1080NT lethal, IL1B secr inh, HT1080 IDH1KD tx)
CSc1cccc(NC(=O)CN(C)S(=O)(=O)c2ccc3c(c2)CCCN3C(C)=O)c1	TDP1 cell noCPT 26µM, DT40 TDP1 CPT inconclusive (no result: HT1080NT lethal, IL1B secr inh, HT1080 IDH1KD tx)
CCOC(=O)[C@H](CCc1ccccc1)N[C@@H](C)C(=O)N1Cc2ccccc2C[C@H]1C(=O)O	TDP1 cell noCPT 0.259µM!, DT40 TDP1 CPT inconclusive, ALOX12 inh inconclusive
